Results filed as inconclusive are left out. Entries that show only a call come without a potency. Activity calls are given as the source filed them. Calls follow the shape of the dose curve; as a rule, active = well fitted inhibition curve with a large enough effect; inconclusive = small, poorly fitted or top-dose-only effect; inactive = no such curve, though single readings can be large or run the other way.
biological target: Tumor susceptibility gene 101 protein (Homo sapiens) (UniProt Q99816); test: qHTS Assay for Iinhibitors of HIV-1 Budding by Blocking the Interaction of PTAP/TSG101: Hit Validation in TR assay; settings: Tsg101 binding domain + Texas Red-labeled PTAP peptide, fluorescence polarization, 20 min; series mostly up to 57.5 µM
Sequence (Q99816 whole entry, looked up, the tested form may be a part): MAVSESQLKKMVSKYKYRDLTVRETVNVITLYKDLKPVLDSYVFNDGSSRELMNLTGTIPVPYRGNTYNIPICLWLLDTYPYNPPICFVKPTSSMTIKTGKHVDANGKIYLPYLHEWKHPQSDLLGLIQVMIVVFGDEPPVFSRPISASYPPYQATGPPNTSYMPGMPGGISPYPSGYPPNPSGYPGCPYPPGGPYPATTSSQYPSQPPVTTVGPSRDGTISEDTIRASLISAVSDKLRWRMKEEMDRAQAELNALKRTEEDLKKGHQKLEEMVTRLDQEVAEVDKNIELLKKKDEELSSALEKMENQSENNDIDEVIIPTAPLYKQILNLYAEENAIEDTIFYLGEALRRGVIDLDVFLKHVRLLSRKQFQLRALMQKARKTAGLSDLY
Method in brief: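 Fluorescence polarization: Tsg101 binding domain (10 uM final) with Texas Red-labelled PTAP peptide (50 nM final) in HEPES pH 7.5, 0.15 M NaCl, Tween 20, EDTA, TCEP; 20 min binding at room temperature after compound addition.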
Potency is read from the fitted curve at half-maximal effect.

Structure (SMILES) | Potency
O=C(Cc1nc2ccccc2[nH]c1=O)c1ccccc1 | inactive
Cn1cc(/C=C2\SC(=S)N(NC(=O)c3ccccc3Cl)C2=O)c2ccccc21 | inactive
O=S(=O)(Nc1cccc(-c2ccc(N3CCCCCC3)nn2)c1)c1cccc(F)c1 | inactive
COc1ccccc1N1C(C)=CC(=C(C#N)c2nc3ccccc3s2)C=C1C | inactive
CC(=O)n1c(C=Nc2ccc(Cl)cc2)c(O)c2ccccc21 | inactive
CCn1c(C)cc(C=C2C(=O)c3ccccc3C2=O)c1C | inactive
COc1ccc(C2C(C(=O)c3cccs3)=C(O)C(=O)N2c2nnc(C)s2)cc1OC (centres undefined) | inactive
COC(=O)c1cc2c(N)c(C(=O)c3ccc(Cl)cc3)sc2nc1C(OC)OC | inactive
CC(=O)N(/N=C1/C(=O)Nc2ccccc21)c1ccccc1 | inactive
O=C1CCCC2=C1Sc1ccc(Cl)cc1N2 | inactive
Oc1[nH]c2ccccc2c1N=Nc1ccccc1 | inactive
Cn1c(=O)c(N)c2c3c(c(Br)ccc31)C(=O)c1ccccc1-2 | 18.3 µM (active)
CCN(CC)c1ccc(/C=C(\C#N)C(=O)NCc2ccccc2)cc1 | inactive
COc1ccc2c3c(cccc13)C(=O)CC2 | inactive
CCOC(=O)c1cc2n(c1N)-c1ccccc1C2=O | inactive
COc1ccc(OC)c2cc3ccccc3cc12 | inactive
Cc1ccc(NC(=O)/C(C#N)=C(\N)C(Cl)(Cl)Cl)nc1 | inactive
O=C(NCc1cccc(C(F)(F)F)c1)c1cccc2c1C(=O)c1ccc(N3CCC(Cc4ccccc4)CC3)cc1S2(=O)=O | inactive
Cc1ccc[n+](-c2nc([O-])sc2C=O)c1 | inactive
COc1ccc(/C=c2\s/c(=C/C(=O)c3ccc(C)cc3)[nH]c2=O)c(OC)c1 | inactive

Structure (SMILES) | Potency
COc1ccc2c(C#N)c3ccccn3c2c1 | inactive
O=c1ccc2cc3c4c(c2o1)CCCN4CCC3 | inactive
Cc1cc2nc3c(=O)n(Cc4ccccc4)c(=O)[nH]c3nc2cc1N | inactive
Cn1cccc1/C=C1\SC(=S)N(NC(=O)c2ccccc2Cl)C1=O | inactive
N=c1oc2ccc3ccccc3c2cc1-c1nc(-c2ccccc2)cs1 | inactive
CCN(CC)C(=O)[C@H]1CC(CC(=O)NCc2cccc(C(F)(F)F)c2)C(=O)N2CCc3c([nH]c4ccc(OC)cc34)[C@]12C (some centres undefined) | inactive
O=C(C1=NN(c2ccccc2)C2C(=O)N(c3ccccc3)C(=O)C12)c1ccccc1 (centres undefined) | inactive
COc1cc(C2C=C(c3cccs3)Nc3ncnn32)cc(OC)c1OC (centres undefined) | inactive
c1ccc2[nH]c3cc4ncnc4cc3nc2c1 | inactive
C=C1CCN(c2ccc(C(=O)O)cc2[N+](=O)[O-])CC1 | inactive
Cc1cc(C=C2C(=O)c3ccccc3C2=O)c(C)n1-c1ccc(Cl)cc1 | inactive
CCOC(=O)Cn1c(=NC(=O)c2ccc([N+](=O)[O-])s2)sc2ccccc21 | inactive
Cc1cccc2cc(/C=C3\N=C(c4ccccc4)OC3=O)c(N3CCOCC3)nc12 | inactive
O=C1Nc2ccccc2/C1=C/c1cnc(-c2ccccc2)[nH]1 | inactive
O=[N+]([O-])c1ccc(Sc2cccc[n+]2[O-])c2nonc12 | inactive
Cc1cc([N+](=O)[O-])ccc1-c1ccc(/C=N/NC(=O)Cc2ccccc2)o1 | inactive
CN1CCC2(CC1)C1CN(C)CC=C1C(C#N)=C(N)C2(C#N)C#N (centres undefined) | inactive
CN(C)c1ccc(N=Cc2nc(-c3ccccc3)oc2O)cc1 | inactive
CCN1CC=C2C(C#N)=C(N)C(C#N)(C#N)C(CCc3ccccc3)C2C1 (centres undefined) | 11.6 µM (active)

Source: PubChem BioAssay AID651599 (National Center for Advancing Translational Sciences (NCATS), 2012)
